Source: PubChem BioAssay (NCI)
Compounds without any hit were thinned out: in the full panel of roughly 83,000, 20% have a hit.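 Results are percent growth after 48 hours of single-concentration exposure. 100 means growth as in untreated cells, lower positive values show inhibition; negative values down to -100 show cell death.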 Unmarked numbers belong to inactive results. Active and inactive are the calls of the source. The calls were made as follows: active = growth percent below 10; inactive = the rest.

Assays:
Test in all cases: NCI-60 one-dose screen, 48 h (100 = growth as untreated, 0 = no growth, -100 = all killed)
Details in all cases: 10 µM unless noted
NCI-H23 lung = system: NCI-H23 lung
NCI-H226 lung = system: NCI-H226 lung
NCI-H322M lung = system: NCI-H322M lung
HOP-62 NSCLC = system: HOP-62 NSCLC
HOP-92 NSCLC = system: HOP-92 NSCLC
NCI-H522 lung = system: NCI-H522 lung
A549/ATCC NSCLC = system: A549/ATCC NSCLC
786-0 renal = system: 786-0 renal
COLO 205 colon = system: COLO 205 colon
NCI-H460 lung = system: NCI-H460 lung

| Structure (SMILES) | growth (NCI-H23 lung) | growth (NCI-H226 lung) | growth (NCI-H322M lung) | growth (HOP-62 NSCLC) | growth (HOP-92 NSCLC) | growth (NCI-H522 lung) | growth (A549/ATCC NSCLC) | growth (786-0 renal) | growth (COLO 205 colon) | growth (NCI-H460 lung) |
| --- | --- | --- | --- | --- | --- | --- | --- | --- | --- | --- |
| CCOc1ccc2nc(SCc3nc4n(n3)S(=O)(=O)c3ccccc3N4C)sc2c1 | 13.2% | 32% | 38.6% | -42.9% (active) | -14% (active) | 22.6% | 24% | -33.3% (active) | 23.3% | – |
| COc1ccc(-c2cc3c4c(nc5ccccc5c4c2)CC(c2cc(OC)c(OC)c(OC)c2)O3)cc1 (stereo unspecified) | 54.2% | -12.5% (active) | 54.2% | 34.7% | -7.6% (active) | 55.6% | 64.7% | -56.1% (active) | 67.5% | – |
| O=C(CS(=O)c1oc(-c2cccs2)nc1S(=O)(=O)c1ccc(Br)cc1)c1ccccc1 (stereo unspecified) | 92.6% | 80.8% | 97.7% | 84.6% | 76% | 81.4% | 96.6% | 98.7% | 106% | – |
| Cc1cc(O)c(C2=NN(c3ccc(S(N)(=O)=O)cc3)C(c3ccccc3O)C2)cc1Cl (stereo unspecified) | -19.9% (active) | 0.355% (active) | 46.8% | – | 5.49% (active) | -56.8% (active) | 3.15% (active) | -55.7% (active) | – | -47.9% (active) |
| Cc1cc(N2CCCC2)nc(N(CCCNc2ccnc3cc(Cl)ccc23)Cc2ccccn2)n1 | 59% | 79.8% | 57.1% | 55.6% | 17.4% | 47.3% | 62% | 53.3% | 39.1% | – |
| Fc1cc2c(cc1Cl)N(c1ncnc3ccc(-c4cnc5cnccn45)cc13)CC2 | 83% | 92.8% | 80.7% | 78.1% | 87.4% | 82.6% | 86.8% | 81.1% | 121% | – |
| Cc1ccc(C2CC(c3ccc(Nc4ccnc5cc(Cl)ccc45)cc3)=NN2C=O)cc1 (stereo unspecified) | 60.3% | 85.1% | 87.8% | 72.5% | 61.5% | 50.1% | 50.2% | 64% | 64.9% | – |
| CCc1cccc2c3c(sc12)C(c1ccc(Cl)cc1)C(C#N)=C(N)O3 (stereo unspecified) | 22.5% | 41.2% | 49.6% | 36.9% | 66.7% | 16.8% | 34.6% | 26.9% | 9.3% (active) | – |
| C[N+]1=C(/C=C/c2ccc(O)c3ncccc23)C(C)(C)c2ccccc21 | 80.1% | 15% | 97.4% | 30% | 87.1% | 51.9% | 17.9% | 66.7% | 35.7% | – |
| CC/C=C\C[C@@H]1C/C=C2/C(=O)C=C[C@H]2C/C=C\CCCC(=O)O1 | -32.1% (active) | -20% (active) | -54.5% (active) | -14% (active) | -25.8% (active) | -83.4% (active) | -26.7% (active) | -88.4% (active) | -64.2% (active) | – |
| Cc1cc(=O)[nH]c(=O)n1Cc1cn(-c2c3ccccc3nc3ccccc23)nn1 | 94% | 105% | 105% | – | 67.6% | -74.3% (active) | 92.3% | 79.4% | 96.1% | 99.3% |
| CCCCN(C)N=Nc1ccc(C(N)=O)cc1 | 102% | 124% | 105% | – | 103% | 109% | 97.3% | 106% | 110% | 104% |
| O=C(/C=C/c1sc(Cl)nc1Cl)c1ccc(F)cc1 | 94% | 96.4% | 100% | – | 96.9% | 86.6% | 98.4% | 95.8% | 75.6% | 102% |
| O=c1c2cc(C(F)(F)F)ccc2sc2c(NCCCNCCO)nc3ccccc3c12 | 45% | 75.7% | 58.5% | – | 27.9% | -22.2% (active) | -29.6% (active) | 43% | -53.2% (active) | -82.3% (active) |
| COc1cc(C(=O)/C=C/c2c(Cl)nc3sccn23)cc(OC)c1OC | 91.8% | 92% | 77.3% | – | 57.3% | 61.8% | 83% | 91.6% | 104% | 87.1% |
| COc1cc(C(=O)c2cnc(-c3cccc4[nH]ccc34)[nH]2)cc(OC)c1OC | 26.4% | 45.7% | 35.3% | – | 17.5% | -7.75% (active) | 24.5% | 6.82% (active) | -36.9% (active) | 2.81% (active) |
| CC1(C)C2CC1C1(/C=N\Nc3ccccc3)C(C2)C(C#N)(C#N)C1(C#N)C#N (stereo unspecified) | 85.1% | 86.8% | 80.4% | – | 80.9% | 77.8% | 93.4% | 100% | 115% | 99% |
| O=C1CCC/C=C\C[C@H]2C=CC(=O)/C2=C/C[C@H](CCc2cccc(C(F)(F)F)c2)O1 | -22% (active) | -36.2% (active) | -44.6% (active) | – | -46.5% (active) | -88.7% (active) | 0.826% (active) | -79.2% (active) | -84.8% (active) | -24.6% (active) |
| COc1ccc2nc(NCCCNCCO)c3sc4ccc(F)cc4c(=O)c3c2c1 | 62.7% | 87.9% | 67.8% | – | 12.2% | 45.6% | 49.2% | 56.7% | -49.3% (active) | -72.8% (active) |
| COc1nc2ccc(C)cc2cc1-c1nc2c(cnn2-c2ccccc2)c(=O)[nH]1 | 80.5% | 92% | 95.9% | – | 78.9% | 56.5% | 84.3% | 95.3% | 86.3% | 80.3% |
| O=C(S)CNC(=O)c1ccccc1 | 94.3% | 101% | 95.1% | – | 74.7% | 86.4% | 99.8% | 98.1% | 107% | 105% |
| O=C(Nc1ccc(Cl)cc1F)c1ccccc1O | 17% | 25.6% | 36.3% | – | -14.5% (active) | 11% | 46.3% | 50.6% | 98.2% | 27.5% |
| c1ccc2c(-c3nc(-c4c[nH]c5ccncc45)cs3)c[nH]c2c1 | 74.4% | 78.5% | 79.1% | – | 49.2% | 56.3% | 34.5% | 64.9% | -77.8% (active) | -26.4% (active) |
| O=CN(SSN(C=O)C1CCCCC1)C1CCCCC1 | 115% | 91.9% | 110% | – | 135% | -25.1% (active) | 119% | 105% | – | 125% |
| O=C(N/N=C/[C@H](O)[C@@H](O)[C@@H](O)[C@H](O)CO)c1ccc(NC(=O)c2cccnc2)cc1 | 110% | 106% | 103% | – | 111% | 96.2% | 102% | 113% | 110% | 108% |
| Cc1ccc2c(n1)C(=O)C(Cl)=C(Nc1ccccc1C(C)C)C2=O | 49.8% | 59.1% | 62.7% | – | 106% | 39.3% | 94.7% | 91.2% | 116% | 82.4% |
| NC1=C(c2nn[nH]n2)C(c2ccccc2Cl)c2ccc3ccccc3c2O1 (stereo unspecified) | 76.3% | 76.8% | 89.9% | – | 69.7% | 35.5% | 83.3% | 82.7% | 86.8% | 87.5% |
